The source of these data is PubChem BioAssay (NCATS).

Inconclusive results are not listed. Active and inactive are the calls of the source. Unless noted, calls come from the whole dose curve; as a rule, active = well fitted curve in the direction sought with a large enough effect; inconclusive = small, poorly fitted or top-dose-only effect, or another doubt; inactive = no such curve, though single readings can be large; an effect the other way counts as inactive or inconclusive.

Test [1] in a line: Primary qHTS for small molecule stabilizers of the endoplasmic reticulum resident proteome: Secreted ER Calcium Modulated Protein (SERCaMP) assay (AID 1508630). Note: % is set by controls: 0 for no effect and ±100 for the full control effect. The essentials:
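The SH-SY5Y reporter protocol was run at 3 concentrations up to 38.3 uM (primary) or 11 concentrations (follow-up): 16 h compound, 100 nM thapsigargin for 4 h, then extracellular luciferase luminescence.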

Test [2] deals with Lysosomal acid glucosylceramidase (Homo sapiens) (UniProt P04062). As to the kind of experiment: Glucocerebrosidase-p2 (AID 348; in the data active = potency below about 10 µM; note: potency is the fitted concentration of half-maximal effect). The following applies: purified GBA, blue fluorogenic substrate, 40 min. An outline of the steps: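 Normal human glucocerebrosidase (0.2 nM) with blue fluorogenic substrate (80 uM final) in citrate/phosphate pH 5.9 with 10mM sodium taurocholate, 0.01% tween-20; 40 min RT, NaOH/glycine stop; fluorescence Ex 365/Em 440; AC50 from a titration from 0.6 nM upwards.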
Chain of Lysosomal acid glucosylceramidase (Homo sapiens) (P04062 whole entry, looked up): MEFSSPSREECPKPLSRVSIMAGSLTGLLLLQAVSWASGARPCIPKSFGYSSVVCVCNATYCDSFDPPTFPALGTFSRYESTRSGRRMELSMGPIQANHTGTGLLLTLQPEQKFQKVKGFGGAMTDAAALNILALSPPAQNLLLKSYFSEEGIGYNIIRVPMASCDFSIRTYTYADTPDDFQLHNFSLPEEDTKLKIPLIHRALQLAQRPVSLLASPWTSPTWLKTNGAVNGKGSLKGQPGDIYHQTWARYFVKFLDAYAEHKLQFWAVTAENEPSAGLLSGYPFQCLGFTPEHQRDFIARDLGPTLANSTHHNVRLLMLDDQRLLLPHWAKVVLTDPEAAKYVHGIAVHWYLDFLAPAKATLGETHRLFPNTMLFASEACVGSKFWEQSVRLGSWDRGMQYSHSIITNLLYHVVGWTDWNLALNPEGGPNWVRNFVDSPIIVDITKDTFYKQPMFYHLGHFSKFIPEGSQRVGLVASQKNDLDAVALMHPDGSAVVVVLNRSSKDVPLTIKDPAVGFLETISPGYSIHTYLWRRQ

Test [3] is described as follows: AP1 Signaling Pathway (AID 357; active = well fitted curve in either direction with a large enough effect, not every such curve was filed as active;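 note: ME-180 reporter cells stimulated with EGF at its EC50 level; % is set by controls: 0 for no effect and ±100 for the full control effect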). The following applies: ME-180 AP-1-bla reporter, EGF-induced, beta-lactamase ratio, 5 h; at 7.69 µM (top of the series) unless noted. The essentials:
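Modulation of EGF-driven AP-1 transcription was assessed with a beta-lactamase reporter in ME-180 cells. Compound and EC50 EGF were co-incubated 5 hours at 37 °C before 2.5-hour CCF4 loading at room temperature and dual-emission reading.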

Test [4] addresses Cytochrome P450 1A2 (Homo sapiens) (UniProt P05177). As to the kind of experiment: p450-cyp1a2 (AID 410; calls by dose curve; note: potency is the fitted concentration of half-maximal effect;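 for activity change, negative = inhibition: -100% = full effect of reference inhibitor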). The essentials:
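O-Demethylation of luciferin 6' methyl ether by human CYP1A2 is monitored as luciferase luminescence. Substrate sits at Km (100uM); enzyme is 20nM. Values are scaled to 57 uM furafylline as maximal inhibition.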

Test [5] in a line: NFAT Signaling Pathway (AID 444; active = well fitted curve in either direction with a large enough effect, not every such curve was filed as active;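 note: carbachol stimulus at about its EC50 of 1 µM final; % is set by controls: 0 for no effect and ±100 for the full control effect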). The note with it: Jurkat NFAT-bla M1, carbachol, beta-lactamase ratio, 5 h; at 7.69 µM (top of the series) unless noted. An outline of the steps: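 Jurkat cells with NFAT-driven β-lactamase reporter and co-expressed M1 receptor, stimulated with carbachol (final 1 uM, ~EC50), compound titration, 5 h at 37 °C. CCF4 loaded 1 h at RT; 460/530 nm ratio gave %activity and AC50.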

Test [6] is described as follows: Stat Signaling Pathway (AID 446; active = well fitted curve in either direction with a large enough effect, not every such curve was filed as active;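 note: ME-180 cervical cancer cells given 40 pM IL-6 alongside compound; SIE-controlled beta-lactamase reporter measured as 460/530 nm FRET emission ratio; % is set by controls: 0 for no effect and ±100 for the full control effect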). The following applies: ME-180 (cervical carcinoma) SIE beta-lactamase reporter, IL-6 stimulated, 5 h; at 7.69 µM (top of the series) unless noted. An outline of the steps:
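Compound effects on IL-6-induced STAT reporter activity were measured in ME-180 cells. After overnight culture, cells were co-treated with 40 pM IL-6 for 5 hrs before beta-lactamase substrate loading at room temperature.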

In test [7] the target is Glucocorticoid receptor (Homo sapiens) (UniProt P04150). As to the kind of experiment: GR-EFC Redistribution (AID 451; calls by dose curve; note: potency is the fitted concentration of half-maximal effect). The note with it: CHO-K1 GR-EFC translocation, beta-gal luminescence, 2 h. An outline of the steps:
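CHO-K1 cells expressing nuclear EA and GR-ED fragments of b-gal; compounds titrated up to 46 uM final, 2 h at 37 C. GR nuclear translocation read as complemented b-gal luminescence after 1 h RT detection.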

In test [8] the target is Mitogen-activated protein kinase 10 (Mus musculus) (UniProt Q61831). As to the kind of experiment: JNK3 AlphaScreen Assay (AID 530; active = well fitted curve in either direction with a large enough effect, not every such curve was filed as active). An outline of the steps: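 Activity was read by AlphaScreen after JNK3-containing HepG2 lysate (cytokine pre-activated) phosphorylated biotinylated GST-cJun with 10 uM ATP at room temperature. Phospho-Ser73 cJun antibody with Protein-A acceptor beads provided detection.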

Test [9] has as its target 3',5'-cyclic-AMP phosphodiesterase 4B (Homo sapiens) (UniProt Q07343). As to the kind of experiment: qHTS Assay for Inhibitors of PDE-IV (AID 607; active = well fitted activation curve with a large enough effect in the main read-out, with a control signal flat, not every such curve was filed as active; note: % of control where 0% means no effect). The essentials:
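ACTOne HEK293 cells carry a modified cAMP-gated CNG channel and express endogenous PDE4; plated 1000 cells/well, compounds up to 22.9 uM final. Membrane-potential dye fluorescence (ex 535/em 590) was read; parental cells received 10 uM forskolin + 100 uM RO 20-1724.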

Test [10] can be described thus: qHTS Assay for Lipid Storage Modulators (AID 1519; calls by dose curve). The note with it: Drosophila S3 cells, BODIPY lipid droplet/cell ratio, laser cytometry, cells loaded with oleic acid; for activity change, negative = inhibition: at 57.5 µM (top of the series). An outline of the steps: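 Cells seeded at 5,000 per well were treated with compounds over a concentration series and loaded with oleic acid (400 uM, as added). Lipid droplet fluorescence (488 nm excitation, 500-530 nm channel) was read by laser-scanning cytometry and normalized to 20 uM Triacsin C.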

Test [11] has as its target Rap guanine nucleotide exchange factor 3 (Homo sapiens) (UniProt O95398). Description: Confirmatory qHTS for antagonist of cAMP-regulated guanine nucleotide exchange factor 3 (EPAC1) (AID 1645880).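 Note: plate controls were DMSO only for no effect and full effect of the ATA control for full effect; nearly all actives have a fitted effect of over 55% in size.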 The essentials:
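Released BODIPY-GDP fluoresces less than Rap1-bound BODIPY-GDP; the signal is followed at 480/540 nm at 5-min intervals over 30 min, after 5 min at room temperature. Reactions contain 100 nM EPAC1, 250 nM RAP1B-BODIPY-GDP and 50 uM GDP; results are normalized to ATA and DMSO.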

The target is the same in test [12]. Description: Confirmatory qHTS for agonist of cAMP-regulated guanine nucleotide exchange factor 3 (EPAC1) (AID 1645881).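 Note: EPAC1 catalysed release of BODIPY-GDP from Rap1B seen as fluorescence loss; 100% = effect of cAMP agonist control; nearly all actives have a fitted effect of over 75% in size.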
Test [13] concerns the target Rap guanine nucleotide exchange factor 4 (Homo sapiens) (UniProt Q8WZA2). Description: Confirmatory qHTS for antagonist of cAMP-regulated guanine nucleotide exchange factor 4 (EPAC2) (AID 1645885). Note: % is set by controls: 0 for no effect and ±100 for the full control effect; nearly all actives have a fitted effect of over 25% in size.
Test [14] deals with Glucocorticoid receptor (Homo sapiens) (UniProt P04150). Description: GR-GFP Redistribution (AID 450;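 active = compounds whose dose series gives a full or clear partial fitted curve of increased nuclear translocation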; note: potency is the fitted concentration of half-maximal effect). The note with it: U2OS GR-GFP nuclear translocation, laser cytometry, 2 h.
Chain of Glucocorticoid receptor (Homo sapiens) (P04150 whole entry, looked up, the tested form may be a part): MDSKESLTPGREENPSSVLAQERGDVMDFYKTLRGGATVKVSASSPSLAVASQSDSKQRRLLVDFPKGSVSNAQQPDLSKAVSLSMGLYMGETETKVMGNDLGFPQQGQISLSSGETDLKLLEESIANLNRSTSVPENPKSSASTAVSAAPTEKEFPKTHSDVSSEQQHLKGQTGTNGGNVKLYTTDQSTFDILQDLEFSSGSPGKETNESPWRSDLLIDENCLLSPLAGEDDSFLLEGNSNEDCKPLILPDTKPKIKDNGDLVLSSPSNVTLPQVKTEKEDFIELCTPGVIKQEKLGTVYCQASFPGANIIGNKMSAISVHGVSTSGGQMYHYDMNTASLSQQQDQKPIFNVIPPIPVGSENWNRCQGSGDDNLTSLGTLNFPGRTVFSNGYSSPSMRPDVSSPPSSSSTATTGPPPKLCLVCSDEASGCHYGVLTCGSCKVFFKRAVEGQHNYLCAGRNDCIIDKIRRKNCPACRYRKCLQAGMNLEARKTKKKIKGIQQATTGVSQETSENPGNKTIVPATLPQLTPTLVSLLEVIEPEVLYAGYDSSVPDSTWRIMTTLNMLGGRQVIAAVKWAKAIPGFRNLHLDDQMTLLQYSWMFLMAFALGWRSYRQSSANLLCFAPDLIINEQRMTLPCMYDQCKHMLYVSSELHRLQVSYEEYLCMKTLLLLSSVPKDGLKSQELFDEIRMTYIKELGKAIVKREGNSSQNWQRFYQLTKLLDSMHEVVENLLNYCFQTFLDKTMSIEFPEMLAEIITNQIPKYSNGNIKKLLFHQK
Test [15] concerns the target Cytochrome P450 3A4 (Homo sapiens) (UniProt P08684). As to the kind of experiment: qHTS Assay for Activators of Cytochrome P450 3A4 (AID 885). Note: nearly all actives have a fitted effect of over 65% in size. An outline of the steps: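 CYP3A4 activity: Luciferin-PPXE O-dealkylation, 25uM substrate, 200mM KPO4, RT throughout. Read-out is luciferase luminescence; higher values reflect activation.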
The target in test [16] is Dual specificity protein kinase CLK4 (Homo sapiens) (UniProt Q9HAZ1). As to the kind of experiment: qHTS Assay for Inhibitors of CDC-like Kinase 4 (ADP-Glo Assay) (AID 1771). Note: % is set by controls: 0 for no effect and ±100 for the full control effect; nearly all actives have a fitted effect of over 70% in size. The essentials: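 Compounds are pin-transferred onto substrate mix (100 uM RS peptide, 1 uM ATP), then 25 nM Clk4 is added. After 1 hr at room temperature, ADP-Glo reagent runs 45 min, detection reagent 30 min, then luminescence is read.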
Chain of Dual specificity protein kinase CLK4 (Homo sapiens) (Q9HAZ1 whole entry, looked up): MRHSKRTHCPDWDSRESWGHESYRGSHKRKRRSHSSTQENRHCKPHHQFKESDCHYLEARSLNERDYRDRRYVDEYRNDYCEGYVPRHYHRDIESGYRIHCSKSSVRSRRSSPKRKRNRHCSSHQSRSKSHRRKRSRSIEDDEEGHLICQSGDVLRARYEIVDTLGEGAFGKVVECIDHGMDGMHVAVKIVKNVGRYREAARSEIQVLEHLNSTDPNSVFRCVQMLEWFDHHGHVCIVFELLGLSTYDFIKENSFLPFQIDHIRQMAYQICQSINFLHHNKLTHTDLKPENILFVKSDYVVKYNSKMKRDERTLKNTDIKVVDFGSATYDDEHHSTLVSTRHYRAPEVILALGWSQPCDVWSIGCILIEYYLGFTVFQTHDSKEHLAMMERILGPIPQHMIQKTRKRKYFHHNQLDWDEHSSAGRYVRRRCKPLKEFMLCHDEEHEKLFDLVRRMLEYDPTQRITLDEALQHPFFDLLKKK

Test [17] shares this target. As to the kind of experiment: qHTS Assay for Inhibitors of CDC-like Kinase 4 (ADP-FP Assay) (AID 1795).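 Note: recombinant human CLK4 phosphorylating RS repeat peptide at 1 µM ATP; % is set by controls: 0 for no effect and ±100 for the full control effect; nearly all actives have a fitted effect of over 60% in size.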 The essentials: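 Inhibition of ADP formation by 6.25 nM Clk4 is measured using 1 uM ATP and 100 uM RS repeat peptide over one hour. Produced ADP displaces a fluorescent tracer from antibody, lowering polarization.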
Test [18] deals with Ubiquitin carboxyl-terminal hydrolase 1 (Homo sapiens) (UniProt O94782). Description: Inhibitors of USP1/UAF1: Pilot qHTS (AID 504865).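 Note: rhodamine fluorescence freed from ubiquitin-rhodamine substrate followed over time; top concentration of the series differs between compounds; % is set by controls: 0 for no effect and ±100 for the full control effect; nearly all actives have a fitted effect of over 35% in size.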 The essentials: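 Kinetic fluorescence assay: 1nM USP1/UAF1, 15 min compound preincubation, then 150nM Ub-Rho; 480/540 nm.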
Chain of Ubiquitin carboxyl-terminal hydrolase 1 (Homo sapiens) (O94782 whole entry, looked up): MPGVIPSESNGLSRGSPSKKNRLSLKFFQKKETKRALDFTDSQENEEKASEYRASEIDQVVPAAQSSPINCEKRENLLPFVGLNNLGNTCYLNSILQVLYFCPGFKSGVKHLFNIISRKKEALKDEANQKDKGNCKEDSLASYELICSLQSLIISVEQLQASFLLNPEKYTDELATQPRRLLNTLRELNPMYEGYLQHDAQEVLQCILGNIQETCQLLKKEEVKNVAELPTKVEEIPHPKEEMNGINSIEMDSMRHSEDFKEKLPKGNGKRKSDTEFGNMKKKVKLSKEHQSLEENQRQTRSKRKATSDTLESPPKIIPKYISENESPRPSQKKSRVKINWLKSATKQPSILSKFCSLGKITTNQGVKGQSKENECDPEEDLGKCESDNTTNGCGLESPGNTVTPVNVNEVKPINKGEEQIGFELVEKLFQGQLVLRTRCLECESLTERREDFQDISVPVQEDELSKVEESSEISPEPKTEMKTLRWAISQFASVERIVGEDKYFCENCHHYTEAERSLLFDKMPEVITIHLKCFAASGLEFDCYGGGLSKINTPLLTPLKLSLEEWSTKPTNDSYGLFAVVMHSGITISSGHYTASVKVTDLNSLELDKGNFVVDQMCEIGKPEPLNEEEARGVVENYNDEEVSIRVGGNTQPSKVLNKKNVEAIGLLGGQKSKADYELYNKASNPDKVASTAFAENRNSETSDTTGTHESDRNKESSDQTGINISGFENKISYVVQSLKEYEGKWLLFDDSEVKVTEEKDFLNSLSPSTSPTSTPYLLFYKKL
In test [19] the target is Dual specificity protein kinase CLK4 (Homo sapiens) (UniProt Q9HAZ1). Description: qHTS Assay for Inhibitors of CDC-like Kinase 4 (Kinase-Glo Assay) (AID 1770). Note: % is set by controls: 0 for no effect and ±100 for the full control effect; nearly all actives have a fitted effect of over 65% in size. The essentials:
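Inhibition was judged from remaining ATP, measured by Ultra-Glo luciferase bioluminescence after Clk4 (25 nM) had acted on RS peptide at 1 uM ATP for 4.5 hours, room temperature.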

Where [20] appears, read: measured here: cell count channel max response.
[21] abbreviates: measured here: lipid channel max response.

Chain of Cytochrome P450 1A2 (Homo sapiens) (P05177 whole entry, looked up): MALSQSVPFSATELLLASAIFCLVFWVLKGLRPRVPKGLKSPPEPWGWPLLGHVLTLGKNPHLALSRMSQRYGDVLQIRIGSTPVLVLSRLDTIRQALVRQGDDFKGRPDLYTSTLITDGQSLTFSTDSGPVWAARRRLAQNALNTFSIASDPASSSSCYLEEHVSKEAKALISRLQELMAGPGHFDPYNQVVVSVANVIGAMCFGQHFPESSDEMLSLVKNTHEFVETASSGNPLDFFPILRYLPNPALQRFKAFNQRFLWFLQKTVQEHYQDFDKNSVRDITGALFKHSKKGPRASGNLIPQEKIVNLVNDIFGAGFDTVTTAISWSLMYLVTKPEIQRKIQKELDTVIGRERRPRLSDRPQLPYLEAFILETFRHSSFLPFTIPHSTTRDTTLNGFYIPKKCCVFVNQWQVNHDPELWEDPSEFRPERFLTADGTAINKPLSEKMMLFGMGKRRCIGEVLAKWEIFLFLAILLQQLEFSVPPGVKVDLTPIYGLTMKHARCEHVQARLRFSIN
Chain of Rap guanine nucleotide exchange factor 3 (Homo sapiens) (O95398 whole entry, looked up): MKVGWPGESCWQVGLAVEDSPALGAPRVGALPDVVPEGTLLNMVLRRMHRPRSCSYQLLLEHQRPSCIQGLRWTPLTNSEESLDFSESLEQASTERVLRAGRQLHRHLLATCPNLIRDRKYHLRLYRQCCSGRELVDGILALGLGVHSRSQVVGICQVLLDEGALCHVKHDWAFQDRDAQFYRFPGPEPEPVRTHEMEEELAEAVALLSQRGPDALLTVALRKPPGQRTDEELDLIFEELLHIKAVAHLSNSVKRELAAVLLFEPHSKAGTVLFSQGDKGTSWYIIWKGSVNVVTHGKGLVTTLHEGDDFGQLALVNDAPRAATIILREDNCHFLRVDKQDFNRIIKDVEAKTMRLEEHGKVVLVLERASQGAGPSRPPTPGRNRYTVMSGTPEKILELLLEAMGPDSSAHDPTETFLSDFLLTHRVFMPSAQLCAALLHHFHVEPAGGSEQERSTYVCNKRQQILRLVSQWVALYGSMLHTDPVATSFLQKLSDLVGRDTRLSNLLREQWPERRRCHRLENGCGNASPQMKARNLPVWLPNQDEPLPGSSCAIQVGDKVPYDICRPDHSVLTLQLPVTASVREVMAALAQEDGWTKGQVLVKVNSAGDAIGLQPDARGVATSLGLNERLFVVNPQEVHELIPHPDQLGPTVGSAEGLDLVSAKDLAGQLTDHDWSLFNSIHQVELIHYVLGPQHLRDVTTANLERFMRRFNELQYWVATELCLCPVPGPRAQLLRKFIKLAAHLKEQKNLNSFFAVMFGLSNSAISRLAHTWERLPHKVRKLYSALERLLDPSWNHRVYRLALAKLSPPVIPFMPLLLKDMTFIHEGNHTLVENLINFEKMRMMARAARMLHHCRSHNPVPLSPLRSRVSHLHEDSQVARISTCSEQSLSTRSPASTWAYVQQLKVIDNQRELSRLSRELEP
Chain of Rap guanine nucleotide exchange factor 4 (Homo sapiens) (Q8WZA2 whole entry, looked up): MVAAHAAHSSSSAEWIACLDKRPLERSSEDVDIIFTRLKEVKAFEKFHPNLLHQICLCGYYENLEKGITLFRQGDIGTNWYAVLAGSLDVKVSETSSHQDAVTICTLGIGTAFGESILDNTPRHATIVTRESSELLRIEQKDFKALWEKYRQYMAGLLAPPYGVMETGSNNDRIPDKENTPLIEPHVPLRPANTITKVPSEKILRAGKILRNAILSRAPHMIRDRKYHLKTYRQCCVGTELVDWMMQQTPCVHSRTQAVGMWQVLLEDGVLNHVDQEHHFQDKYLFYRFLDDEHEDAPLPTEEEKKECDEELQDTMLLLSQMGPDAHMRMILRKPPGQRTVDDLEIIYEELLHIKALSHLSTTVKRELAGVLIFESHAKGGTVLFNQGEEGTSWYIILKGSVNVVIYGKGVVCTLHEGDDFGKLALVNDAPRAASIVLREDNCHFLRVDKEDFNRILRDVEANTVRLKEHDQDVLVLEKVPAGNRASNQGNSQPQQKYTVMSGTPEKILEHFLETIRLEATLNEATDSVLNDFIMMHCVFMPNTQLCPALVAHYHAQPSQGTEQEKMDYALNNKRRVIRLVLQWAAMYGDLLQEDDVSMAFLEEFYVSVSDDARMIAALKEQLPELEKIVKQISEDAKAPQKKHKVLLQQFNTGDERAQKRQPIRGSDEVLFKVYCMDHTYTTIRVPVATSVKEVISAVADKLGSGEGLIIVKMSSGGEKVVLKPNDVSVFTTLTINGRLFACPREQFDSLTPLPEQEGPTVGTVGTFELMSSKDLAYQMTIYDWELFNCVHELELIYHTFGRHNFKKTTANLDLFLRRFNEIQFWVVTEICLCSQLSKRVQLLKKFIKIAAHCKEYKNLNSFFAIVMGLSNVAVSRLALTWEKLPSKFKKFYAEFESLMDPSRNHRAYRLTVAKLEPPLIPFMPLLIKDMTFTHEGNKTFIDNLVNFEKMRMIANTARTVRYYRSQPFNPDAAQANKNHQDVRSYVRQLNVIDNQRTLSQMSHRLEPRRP

With `CC(=O)Nc1ccccc1C(=O)C(=O)O`, the Potency result in test [1] was “inactive”.

Turning to `COc1ccc2c(c1OC)C(=O)N1c3ccccc3C(=O)OC21` (centres undefined), in test [1], the Potency result is “inactive”.

Regarding `CC1=NN(c2ccc([N+](=O)[O-])cc2)C(=O)C1[N+](=O)[O-]` (centres undefined), the Potency entry in test [1] is “inactive”.

For the compound `C=C(C(=O)O)[C@@H]1CC[C@@]2(C)CCC[C@](C)(O)[C@@H]2C1`, the Potency entry in test [1] is “inactive”.

In the case of `COCC(=O)N1CCC2(CC1)CCN(C(=O)Nc1cccc(C#N)c1)CC2`, the Potency in test [2] is > 11.4 µM (inactive); in test [7], > 46 µM (inactive). Further, the activity change, negative = inhibition was -4.8% (inactive) in test [3], -11.9% (inactive) in [5] and 1.13% (inactive) in test [10]. In addition, the Potency entry in test [4], in [9], in test [1], in [11] and in test [13] was “inactive” throughout. Further, the activity, negative = inhibition in test [6] was -4.23% (inactive). Further, the result in test [8] and in test [12] was inactive. Besides, the max response in test [10] (setting [20]) turned out to be 4.68%; in test [10] (setting [21]), 4.41%.

On to `COc1cc(C)c(CC/C(C)=C/C=C/C(C)=O)c(C)c1C`, for which the Potency entry in test [1] is “inactive”.

On to `CN(C)c1ncc2nc(-c3cccs3)c(=O)n(C[C@H]3CCCO3)c2n1`, for which the Potency in [2] is > 11.4 µM (inactive); in test [4] it was 1.58 µM (active); in test [14], > 9.22 µM (inactive); in test [7], > 46 µM (inactive). The activity change, negative = inhibition in [3] is -15.4% (inactive); in [5] it was 12.3% (inactive); in test [10], 4.26% (inactive). For the same compound, the activity, negative = inhibition in [6] is 1.25% (inactive). In addition, the compound was called inactive in test [8]. Also, the Potency result in test [15], in test [16], in [17], in test [18], in [1] and in test [11] was “inactive” in each case. For the same compound, the Potency entry in test [13] was “inactive”. Also, the max response came out at 14.9% in test [10] (setting [20]) and 17.7% in test [10] (setting [21]).

Take `C=CC(C1=CC(=O)C=CC1=O)c1ccc(O)cc1` (centres undefined): the Potency entry in test [1] was “inactive”.

As for `Cc1cccc(CNc2nc(-c3ccc4c(c3)OCO4)nc3ccccc23)c1`, the Potency is > 11.4 µM (inactive) in test [2], 0.631 µM (active) in test [4], > 46 µM (inactive) in test [14] and > 46 µM (inactive) in test [7]. Besides, the activity change, negative = inhibition in [3] was -27.3% (inactive); in [10] it was -7.8% (inactive). Also, the activity, negative = inhibition in [6] is -19.3% (inactive). In addition, the compound was called inactive in test [8] and in test [12]. Moreover, the Potency result in test [15], in [19], in test [16], in [17], in test [18] and in test [1] was “inactive” in each case. In [11], the Potency result was “inactive”. In addition, the max response in test [10] (setting [20]) is -19.2%; in test [10] (setting [21]), -24.8%.

For `COc1ccc(-n2c(=O)c(-c3cc(F)cc(F)c3)nc3cnc(N(C)C)nc32)cc1`, the results for the Potency in test [2], in test [14] and in test [7] were > 11.4 µM (inactive), > 9.22 µM (inactive) and > 46 µM (inactive), respectively. Also, the activity change, negative = inhibition was 17.5% (inactive) in [5] and 5.64% (inactive) in test [10]. The outcome in [8] and in test [12] was inactive. Moreover, the Potency entry in test [9], in test [19], in [16], in test [17], in test [18] and in test [1] was “inactive” each time. Besides, the Potency result in [11] and in test [13] was “inactive” each time. Moreover, the max response was 11.6% in test [10] (setting [20]) and 18.1% in test [10] (setting [21]).
